Compound activity from PubChem BioAssay.
CBFb RUNX1 block – blocks binding between human CBF-beta and RUNX1. Q01196+Q13951. AlphaScreen CBFb-His/RUNX1-biotin binding, biochemical. Potency, µM (series often up to 59.8 µM), for the others: top-dose activity, negative = inhibition, actives largely listed as inhibitors. 230,000 tested, under 10 active. AID 1477; note: % of control where 0% means no effect
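Interaction loss through any mechanism counts as activity. Pre-formed complex of His-CBF-beta and biotin-RUNX1 (30 nM apiece) is incubated with compound 15 min, then with 50 ng nickel and 50 ng streptavidin beads for 90 min before AlphaScreen detection.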
RORgamma inh – inhibitors of mouse ROR gamma transcriptional activity | Drosophila S2 Gal4-RORgamma UAS-luciferase reporter, 20 h | P51450 | 310,000 tested, 5.4% active | Potency, µM (doses to about 53.6 µM), inactives show top-dose activity change, negative = inhibition, hits mostly inhibitors | AID 2551; note: potency is the fitted concentration of half-maximal effect; % is set by controls: 0 for no effect and ±100 for the full control effect; nearly all actives have a fitted effect of over 60% in size
Target sequence (P51450 whole entry, looked up, the tested form may be a part): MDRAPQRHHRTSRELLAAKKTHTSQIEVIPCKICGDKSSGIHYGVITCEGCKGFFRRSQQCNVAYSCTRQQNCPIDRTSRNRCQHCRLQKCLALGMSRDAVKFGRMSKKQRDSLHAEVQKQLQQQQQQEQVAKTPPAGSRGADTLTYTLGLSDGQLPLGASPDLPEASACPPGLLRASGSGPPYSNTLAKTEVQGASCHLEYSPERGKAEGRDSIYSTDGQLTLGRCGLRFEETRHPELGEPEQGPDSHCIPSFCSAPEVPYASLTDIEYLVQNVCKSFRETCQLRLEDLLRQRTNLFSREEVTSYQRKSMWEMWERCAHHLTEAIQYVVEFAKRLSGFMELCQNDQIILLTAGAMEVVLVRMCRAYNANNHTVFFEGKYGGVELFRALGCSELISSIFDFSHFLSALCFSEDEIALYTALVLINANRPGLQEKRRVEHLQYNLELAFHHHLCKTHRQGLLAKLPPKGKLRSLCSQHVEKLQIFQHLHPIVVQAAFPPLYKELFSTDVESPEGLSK
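Luminescence from a UAS-regulated Photinus luciferase reporter in stably transfected Drosophila Schneider cells is measured; decreased signal marks ROR gamma inhibition. Fusion expression is induced by 700 uM copper sulfate for 20 hr.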
Gal4-VP16 FLuc – counter-screen for ROR gamma inhibitors: Gal4-VP16 reporter. Drosophila S2 Gal4-VP16 UAS-luciferase, luminescence, 20 h. Potency, µM (top dose mostly 53.6 µM), for the others: at the top dose activity, negative = inhibition, usual class: inhibitors. 310,000 tested, 3.5% active. AID 2546;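 note: Gal4-VP16 expression switched on by copper sulfate through the metallothionein promoter; potency is the fitted concentration of half-maximal effect; % is set by controls: 0 for no effect and ±100 for the full control effect; nearly all actives have a fitted effect of over 50% in size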
CtBP-E1A blk – CtBP/E1A binding inhibition; AlphaScreen GST-E1A/His-CtBP binding, 1536-well; hits give low values; activity change, % (no concentration beside the values); 340,000 tested, 0.49% active; AID 651724; in the data active = activity change below about -65%; inconclusive = mostly about -30% to -63%; note: % is set by controls: 0 for no effect and ±100 for the full control effect
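GST-E1A and His-tagged CtBP (125 nM each as 5X stock) were preincubated with pin-transferred compound for 2 h at 37 °C in the dark, then glutathione donor and nickel acceptor beads were added for 1 h before AlphaScreen reading.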
Six1-Eya2 blk – blocks human Six1 binding to Eya2; Q15475+O00167; AID 651725; AlphaScreen GST-Six1/His-Eya2 binding, biochemical; hits give low values; activity change, % (test concentration not listed); 360,000 tested, 0.56% active; in the data active = activity change below about -65%; inconclusive = mostly about -30% to -63%; note: % is set by controls: 0 for no effect and ±100 for the full control effect
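Six1/Eya2 binding was read as AlphaScreen signal after compounds were pinned into GST-Six1 plus His-tagged Eya2 (5X stock 250/500 nM) in pH 8.0 Tris/NaCl/TCEP buffer, beads added, then incubated 1 h, 37 C, dark.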
MBNL1-CUG inh – blocks human MBNL1 binding to CUG repeat RNA; Q9NR56; TR-FRET MBNL1-His/biotin-(CUG)12 binding, 665/545 ratio; Potency, µM (top dose mostly 57.5 µM), inactives show at the top dose activity change, negative = inhibition, most hits filed as inhibitors; 280,000 tested, 0.036% active; active = well fitted inhibition curve with a large enough effect in the signal ratio, with a control signal flat, not every such curve was filed as active; inconclusive = small, poorly fitted or top-dose-only effect, or effect the other way, or a change in a side signal; inactive = no such curve, though single readings can be large or run the other way; the % refers to the signal ratio; note: potency is the fitted concentration of half-maximal effect; % is set by controls: 0 for no effect and ±100 for the full control effect
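MBNL1-His + Biotin-(CUG)12, cpd titration 92 nM–58 uM; Tb anti-His Ab 0.055 ng/ul, SA-XL665 5 nM (final); 60 min RT; ratiometric 665/545 nm, Ex 340 nm; normalized to buffer and full-complex controls.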
The depositor's hits bear a star; [ ] = remark or other dose. Shown are actives, neighbours in structure and some others; about 5.5% of the full set was active somewhere. Unless noted, calls come from the whole dose curve; as a rule, active = well fitted curve in the direction sought with a large enough effect; inconclusive = small, poorly fitted or top-dose-only effect, or another doubt; inactive = no such curve, though single readings can be large; an effect the other way counts as inactive or inconclusive.

Cc1ccc(S(=O)(=O)N2C[C@H]3C(=O)C[C@@H]4C(=O)N(c5ccccc5)C(=O)[C@@H]4[C@@H]3C[C@H]2c2cccs2)cc1 was read as CtBP-E1A blk -14 and Six1-Eya2 blk -1.
O=C(c1cc(-c2ccco2)on1)N1CCOCC1 was read as CBFb RUNX1 block -3%, RORgamma inh -6%, Gal4-VP16 FLuc -9%, CtBP-E1A blk -15, Six1-Eya2 blk -1 and MBNL1-CUG inh 6%.
O=c1c2ccccc2[nH]c(=S)n1C1CCCCC1 was read as CBFb RUNX1 block 8%, RORgamma inh 0.89µM*, Gal4-VP16 FLuc 2.8µM*, CtBP-E1A blk 12, Six1-Eya2 blk 13 and MBNL1-CUG inh -6%.
Brc1ccc(CNc2ccc3ncccc3c2)cc1 was read as RORgamma inh inconclusive, Gal4-VP16 FLuc 7.1µM*, Six1-Eya2 blk 12 and MBNL1-CUG inh 10%.
Cc1cc(C)cc(OCC(=O)N/N=C/c2ccccn2)c1 was read as CBFb RUNX1 block -18%, RORgamma inh -21%, Gal4-VP16 FLuc -4%, CtBP-E1A blk -4, Six1-Eya2 blk -14 and MBNL1-CUG inh -1%.
Screening CC(NS(=O)(=O)c1ccc(Br)cc1F)[C@H](O)c1ccccc1 (some centres undefined) returned CtBP-E1A blk 1 and Six1-Eya2 blk 7.
`c1ccc(OCCCCn2cnc3ccccc32)cc1` gave CBFb RUNX1 block 3%, RORgamma inh 13µM*, Gal4-VP16 FLuc inconclusive, CtBP-E1A blk 7, Six1-Eya2 blk 1 and MBNL1-CUG inh 2%.
`CC(C)(C)n1cnc2cc(NC(=O)c3ccccc3)ccc21` gave RORgamma inh inconclusive, Gal4-VP16 FLuc -1%, CtBP-E1A blk -2, Six1-Eya2 blk -7 and MBNL1-CUG inh -9%.
COc1ccc(/C=C2/SC(=S)N(CCCC(=O)Nc3ccc(O)cc3)C2=O)cc1 was read as CBFb RUNX1 block inconclusive, RORgamma inh 0.28µM*, Gal4-VP16 FLuc 1.4µM*, CtBP-E1A blk -28, Six1-Eya2 blk -21 and MBNL1-CUG inh inconclusive.
For COc1cc(NC(=O)c2cccs2)c(OC)cc1NC(=O)CCC(=O)Nc1cccc2ncccc12 the results were CBFb RUNX1 block -5%, RORgamma inh 40%, Gal4-VP16 FLuc -7%, CtBP-E1A blk -87*, Six1-Eya2 blk -82* and MBNL1-CUG inh -2%.
CCn1cc(C(=O)N2CCN(c3ccccn3)CC2)c(=O)c2cc(S(=O)(=O)N(C)C3CCCCC3)ccc21 was read as CBFb RUNX1 block 0%, RORgamma inh inconclusive, Gal4-VP16 FLuc -2%, CtBP-E1A blk -8, Six1-Eya2 blk 2 and MBNL1-CUG inh 13%.
For CCc1ccc(OCC(=O)NC(=S)Nc2cccc(CO)c2)c(Br)c1 the results were CBFb RUNX1 block -3%, RORgamma inh 11µM*, Gal4-VP16 FLuc 10µM*, CtBP-E1A blk 9, Six1-Eya2 blk -3 and MBNL1-CUG inh -3%.
`CC1=C(C(=O)OCC2CCCO2)C(c2ccc(C)cc2)C2=C(CC(C)(C)CC2=O)N1` (centres undefined) gave CBFb RUNX1 block 2%, RORgamma inh 31%, Gal4-VP16 FLuc 1%, CtBP-E1A blk 14, Six1-Eya2 blk 2 and MBNL1-CUG inh -3%.
For COc1ccc2c(c1OC)C(Cc1ccccc1)N1CCc3cc4c(cc3C1=C2)OCO4 (centres undefined) the results were CBFb RUNX1 block 6%[21.7 µM], RORgamma inh inconclusive and Gal4-VP16 FLuc 14µM*.
`CCCCC(=O)O[C@]1(C(=O)CO)[C@H](C)C[C@H]2[C@@H]3CCC4=CC(=O)C=C[C@]4(C)[C@@]3(F)[C@@H](O)C[C@@]21C` gave CBFb RUNX1 block 4%, RORgamma inh 7.9µM* and Gal4-VP16 FLuc inconclusive.
Screening O=C(CSc1nnc(SCc2ccccc2)s1)NNC(=S)Nc1ccccc1 returned CBFb RUNX1 block 0%, RORgamma inh 14µM*, Gal4-VP16 FLuc 13µM*, CtBP-E1A blk 2, Six1-Eya2 blk 0 and MBNL1-CUG inh -2%.
Screening O/N=C/c1cn(-c2ccccc2)nc1-c1cccnc1 returned CBFb RUNX1 block 12%, RORgamma inh 12%, Gal4-VP16 FLuc 1%, CtBP-E1A blk -8, Six1-Eya2 blk 1 and MBNL1-CUG inh -2%.
Screening COc1ccc(OC)c(CN2CCN(C(=O)[C@@H](NC(=O)c3cccc(C)c3)C(C)C)CC2)c1 returned CtBP-E1A blk 17 and Six1-Eya2 blk -7.
For COc1cccc2cc(C(=O)OCc3ccccc3)c(=O)oc12 the results were CtBP-E1A blk 3, Six1-Eya2 blk 2 and MBNL1-CUG inh inconclusive.
Cn1c(NC(=O)c2ccc(Br)o2)cc(=O)n(C)c1=O was read as CBFb RUNX1 block -8%, RORgamma inh 13µM*, Gal4-VP16 FLuc 3%, CtBP-E1A blk -1, Six1-Eya2 blk -2 and MBNL1-CUG inh 16%.
For O=C(Nc1nnc(CCc2ccccc2)s1)c1ccc(F)cc1 the results were RORgamma inh -28%, Gal4-VP16 FLuc 13%, CtBP-E1A blk -13, Six1-Eya2 blk -12 and MBNL1-CUG inh -13%.
COc1ccc(/C=N/Nc2nc(C(=O)O)cs2)cc1 was read as RORgamma inh 3.5µM*, Gal4-VP16 FLuc 5µM*, CtBP-E1A blk inconclusive, Six1-Eya2 blk inconclusive and MBNL1-CUG inh 13%.
`N#C/C(=C\c1cccs1)C(=O)c1ccccc1Cl` gave CBFb RUNX1 block -1%, RORgamma inh inconclusive, Gal4-VP16 FLuc 7.9µM*, CtBP-E1A blk 1, Six1-Eya2 blk -2 and MBNL1-CUG inh 2%.
`Cc1nn(-c2ccccc2)c(C)c1/C=C/C(=O)OCC(=O)NC1CCS(=O)(=O)C1` (centres undefined) gave CBFb RUNX1 block -3%, RORgamma inh 20%, Gal4-VP16 FLuc 19%, CtBP-E1A blk -75*, Six1-Eya2 blk -3 and MBNL1-CUG inh 7%.
`CC(C)ON(CC(=O)NO)S(=O)(=O)c1ccc(-c2ccccc2)cc1` gave CBFb RUNX1 block 0%, RORgamma inh -1% and Gal4-VP16 FLuc 2%.
Screening Cc1cccc(Cn2cnc3ccccc32)c1 returned CBFb RUNX1 block -2%, RORgamma inh inconclusive, Gal4-VP16 FLuc -23%, CtBP-E1A blk -2, Six1-Eya2 blk 7 and MBNL1-CUG inh -2%.
`Cc1ccc(S(=O)(=O)N2[C@@H](CO)CO[C@H]2CC(=O)c2ccccc2)cc1` gave CtBP-E1A blk 1 and Six1-Eya2 blk -9.
`O=C(CCC(=O)N/N=C/c1ccccc1O)NCc1ccccc1` gave CBFb RUNX1 block 5%, RORgamma inh 20µM*, Gal4-VP16 FLuc -24%, CtBP-E1A blk inconclusive, Six1-Eya2 blk inconclusive and MBNL1-CUG inh 0%.
CC(=O)N1c2ccc(S(=O)(=O)N3CCC(C(=O)Nc4cccc(F)c4)CC3)cc2CC1C (centres undefined) was read as RORgamma inh 11%, Gal4-VP16 FLuc inconclusive, CtBP-E1A blk 2, Six1-Eya2 blk -3 and MBNL1-CUG inh 3%.
For O=C(N/N=C/C1C(c2ccccc2)C1(Cl)Cl)c1cccc(Br)c1 (centres undefined) the results were CBFb RUNX1 block -9%, RORgamma inh 4.5µM*, Gal4-VP16 FLuc 6.3µM*, CtBP-E1A blk 3, Six1-Eya2 blk -4 and MBNL1-CUG inh -2%.
